The values below come from PMC4336329 (PLoS ONE, 2015).

Structures are written as SMILES. The campaign covered roughly 310,000 compounds. About 14,000 (4.5%) showed an effect of 50% or more. Effects have a minus sign here. This is one part of a sample in which strong results are shown more often than they occur.
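Also: peak tail current of the secondary pulse compared with the same well before compound.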

In the test the target is human ether-à-go-go-related gene (hERG) potassium channel (human, UniProt Q12809). The test is described as follows: primary screen, population patch clamp on CHO cells stably expressing hERG; higher = less effect of the substance.
human ether-à-go-go-related gene (hERG) potassium channel, sequence (Q12809 whole entry, looked up): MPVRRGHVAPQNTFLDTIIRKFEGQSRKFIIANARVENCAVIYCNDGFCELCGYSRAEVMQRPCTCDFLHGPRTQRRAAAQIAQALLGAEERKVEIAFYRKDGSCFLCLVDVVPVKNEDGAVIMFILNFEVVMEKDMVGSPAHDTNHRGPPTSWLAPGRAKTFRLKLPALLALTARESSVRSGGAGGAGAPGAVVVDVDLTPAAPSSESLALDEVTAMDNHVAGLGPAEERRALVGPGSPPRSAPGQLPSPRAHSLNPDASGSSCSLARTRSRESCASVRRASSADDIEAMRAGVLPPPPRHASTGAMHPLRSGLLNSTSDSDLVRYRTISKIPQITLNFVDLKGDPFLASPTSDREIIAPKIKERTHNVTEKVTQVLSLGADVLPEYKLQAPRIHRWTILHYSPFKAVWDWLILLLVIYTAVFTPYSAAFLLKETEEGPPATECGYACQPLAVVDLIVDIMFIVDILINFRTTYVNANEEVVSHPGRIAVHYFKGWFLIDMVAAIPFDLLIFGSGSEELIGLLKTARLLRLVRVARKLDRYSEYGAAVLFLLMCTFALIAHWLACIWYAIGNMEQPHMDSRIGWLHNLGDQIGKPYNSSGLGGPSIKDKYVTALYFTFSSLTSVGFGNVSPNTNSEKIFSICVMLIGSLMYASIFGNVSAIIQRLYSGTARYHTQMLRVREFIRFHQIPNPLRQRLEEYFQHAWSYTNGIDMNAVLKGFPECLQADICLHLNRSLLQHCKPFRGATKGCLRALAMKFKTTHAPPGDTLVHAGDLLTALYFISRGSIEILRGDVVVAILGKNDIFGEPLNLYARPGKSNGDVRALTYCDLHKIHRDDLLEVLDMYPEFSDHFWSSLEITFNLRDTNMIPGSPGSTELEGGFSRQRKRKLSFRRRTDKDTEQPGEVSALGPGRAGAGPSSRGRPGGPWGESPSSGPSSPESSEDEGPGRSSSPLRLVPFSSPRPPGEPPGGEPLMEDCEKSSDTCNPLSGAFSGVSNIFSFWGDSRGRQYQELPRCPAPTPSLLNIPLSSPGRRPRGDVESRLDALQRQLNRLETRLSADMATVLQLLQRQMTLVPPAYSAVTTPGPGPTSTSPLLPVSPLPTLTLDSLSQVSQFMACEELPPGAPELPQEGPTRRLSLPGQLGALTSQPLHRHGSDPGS
With `COc1ccc(-c2nc3ccc(C)cn3c2NCc2ccc3c(c2)OCO3)cc1`, the “hERG current change (%, negative = inhibition) at 10uM” value is -34.1%.

Consider `CN1CCN(c2cc(-c3ccccc3)nc3cc(-c4ccc(F)cc4)nn23)CC1`, for which the “hERG current change (%, negative = inhibition) at 10uM” value is -14.5%.

For the compound `Cc1ccc(C)c(S(=O)(=O)NCc2ccc(C(=O)N3CCN(c4ccccc4)CC3)cc2)c1`, the “hERG current change (%, negative = inhibition) at 10uM” value was -3.21%.

Regarding `Cc1c(C(=O)N2CCN(c3cccc(Cl)c3)CC2)cccc1[N+](=O)[O-]`, the “hERG current change (%, negative = inhibition) at 10uM” value is -42.5%.

As to `CCCn1c(=O)c(C(=O)NCc2ccccn2)c(O)c2ccccc21`, the “hERG current change (%, negative = inhibition) at 10uM” value was determined as -11.1%.

Consider `CCOC(=O)c1ccc(N2Cc3ccccc3C2=NC(=O)c2cccc([N+](=O)[O-])c2)cc1`, for which the “hERG current change (%, negative = inhibition) at 10uM” value turned out to be 10.7%.

Consider `COc1ccc(Nc2nc(N)nc(CN3CCC(Cc4ccccc4)CC3)n2)cc1`, for which the “hERG current change (%, negative = inhibition) at 10uM” value is listed as -79%.

`O=C(/C=C/c1cccc(Br)c1)NC1CCN(Cc2ccccc2)CC1`: the “hERG current change (%, negative = inhibition) at 10uM” value is listed as -71.1%.

As to `CCCCCc1cc(=O)oc2c(C(CCN3CCCC(C)C3)c3ccc4c(c3)OCO4)c(OC)cc(OC)c12` (centres unmarked), the “hERG current change (%, negative = inhibition) at 10uM” value worked out at -7.33%.

In the case of `COc1ccc(-n2nc(C(=O)NCc3ccco3)c3c4ccccc4n(C)c3c2=O)cc1`, the “hERG current change (%, negative = inhibition) at 10uM” value is 18.1%.

As to `CC(C)(C)c1ccc(-c2nnc(NC(=O)c3ccccc3)s2)cc1`, the “hERG current change (%, negative = inhibition) at 10uM” value is reported as -13.6%.

For `Fc1ccc(CSc2nnc(CN3CCOCC3)n2-c2ccccc2)c(Cl)c1`, the “hERG current change (%, negative = inhibition) at 10uM” value stood at -24%.

`O=C1CCC(C(=O)N(CCO)Cc2ccccc2)CN1CC1CCCCC1` (centres unmarked): the “hERG current change (%, negative = inhibition) at 10uM” value was 11.7%.

`Cc1ccc(-c2c(C(=O)N3CCOCC3)oc(=O)c3ccccc23)cc1`: the “hERG current change (%, negative = inhibition) at 10uM” value worked out at -17.8%.

On to `CCN(CC)S(=O)(=O)c1ccc(O)c(C(=O)OCC(=O)N(C)Cc2ccccc2)c1`, for which the “hERG current change (%, negative = inhibition) at 10uM” value was -55.4%.

On to `OC(COc1cccc2ccccc12)CN1CCCC1` (centres unmarked), for which the “hERG current change (%, negative = inhibition) at 10uM” value was determined as -29.4%.

For `O=C(NC(=S)Nc1ccc(CN2CCOCC2)cc1)c1ccc2c(c1)OCCO2`, the “hERG current change (%, negative = inhibition) at 10uM” value is on record as -13.9%.

Take `CC(=O)Nc1ccc(OCC(O)CN2CCN(c3ccc(Cl)cc3)CC2)cc1` (centres unmarked): the “hERG current change (%, negative = inhibition) at 10uM” value is reported as -52.7%.

With `COc1ccccc1OCCC(=O)OCC(=O)Nc1cc(S(=O)(=O)N(C)C)ccc1Cl`, the “hERG current change (%, negative = inhibition) at 10uM” value is on record as -6.26%.

With `CCN(Cc1ccccc1)C(=O)CSc1n[nH]c(N)n1`, the “hERG current change (%, negative = inhibition) at 10uM” value is recorded as 33.6%.

For `Cn1c(=O)c([N+](=O)[O-])c(NCc2ccccc2)c2ccccc21`, the “hERG current change (%, negative = inhibition) at 10uM” value is recorded as 9.94%.

On to `C=CCN1C(=O)C(CC(=O)Nc2ccc(OCCC)cc2)N(CCCN2CCN(Cc3ccccc3)CC2)C1=S` (centres unmarked), for which the “hERG current change (%, negative = inhibition) at 10uM” value is reported as -38.7%.

For the compound `COc1ccc(S(N)(=O)=O)cc1C(=O)NCC(C)(C)N1CCCCC1`, the “hERG current change (%, negative = inhibition) at 10uM” value is reported as -15.2%.
